# MITF TRPM1 HTS = activators of MITF-driven TRPM1 promoter reporter, primary screen, cell-based, SK-MEL-5, luciferase, single point | SK-MEL-5 TRPM1-promoter luciferase, 24 h; % of positive control, neutral wells = 0 | 300,000 tested, 0.75% active | activation, % at 12.5 µM;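 active means mean activation of at least 80% with every replicate also reaching 80%; inconclusive means mean reaches 80% but some replicate falls short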
# Wnt act = Wnt/beta-catenin pathway activators, primary screen, cell-based, plate reader, single point | Wnt/beta-catenin reporter cell assay, activator | activation, % at 9.35 µM | 300,000 tested, 1.2% active | AID 743398, 2014; in the data active means activation above about 30%, passing the limit was not always enough; inconclusive means no clear call, values can overlap the other calls
# GAA850 FXN act = FXN promoter activators, primary screen, cell-based, luciferase luminescence, HEK293 lucGAA850; HEK293 lucGAA850 FXN promoter luciferase reporter, 24 h; percent of 10 µM SAHA response; activation, % at 6 µM; 360,000 tested, 0.56% active;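 active means activation above the average of all compounds screened plus 3 SD, cutoff fixed separately per campaign, cut at about 7.5% in these data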
# esBAF inh = Bmi1 luciferase reporter increase in mESCs, primary screen, esBAF inhibitor project, mouse ES cells, Bmi1 luciferase knock-in, single point | 24 h; 100% = twice the neutral-well signal | reporter increase, % at 12.5 µM | 350,000 tested, 2% active | AID 602393, 2012; in the data active means activation above about 40%; inconclusive means no clear call, values can overlap the other calls;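 further: a rise in the Bmi1 reporter signal indicates esBAF inhibition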
# AHR act = AHR activators, primary screen, cell-based, luminescence, luciferase reporter, human; Aryl hydrocarbon receptor (Homo sapiens), P35869; AHR-responsive luciferase reporter cells; activation, % at 5 µM; 320,000 tested, 2.5% active; in the data active means activation above about 47%
# Target sequence (P35869 whole entry, looked up): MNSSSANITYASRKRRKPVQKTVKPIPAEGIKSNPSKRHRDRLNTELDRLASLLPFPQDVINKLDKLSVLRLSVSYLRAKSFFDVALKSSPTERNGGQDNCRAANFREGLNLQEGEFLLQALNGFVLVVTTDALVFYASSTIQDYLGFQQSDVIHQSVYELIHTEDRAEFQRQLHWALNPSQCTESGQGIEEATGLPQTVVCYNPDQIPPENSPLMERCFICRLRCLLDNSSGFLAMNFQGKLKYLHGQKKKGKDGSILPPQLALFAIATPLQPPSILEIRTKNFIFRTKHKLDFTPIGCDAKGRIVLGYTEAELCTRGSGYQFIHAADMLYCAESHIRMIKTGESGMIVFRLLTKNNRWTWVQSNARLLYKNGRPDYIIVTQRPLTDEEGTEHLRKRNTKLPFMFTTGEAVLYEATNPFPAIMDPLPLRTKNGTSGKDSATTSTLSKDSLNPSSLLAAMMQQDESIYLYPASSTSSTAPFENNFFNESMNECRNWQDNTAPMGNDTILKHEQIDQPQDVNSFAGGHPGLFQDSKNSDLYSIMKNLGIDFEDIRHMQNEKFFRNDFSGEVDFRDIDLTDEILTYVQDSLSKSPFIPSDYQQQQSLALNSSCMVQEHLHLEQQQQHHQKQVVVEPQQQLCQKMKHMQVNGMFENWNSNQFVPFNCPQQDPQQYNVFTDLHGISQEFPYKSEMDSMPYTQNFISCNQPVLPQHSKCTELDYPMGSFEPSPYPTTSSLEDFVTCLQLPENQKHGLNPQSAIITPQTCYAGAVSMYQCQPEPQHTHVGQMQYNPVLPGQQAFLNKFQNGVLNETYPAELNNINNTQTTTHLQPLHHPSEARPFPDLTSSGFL
# A number is an active result; - = inactive; ? = inconclusive; . = no result shown; ! = not active in a repeat. Most compounds without a hit are left out; they make up all but 4.2% or so of the library.
SMILES,MITF TRPM1 HTS,Wnt act,GAA850 FXN act,esBAF inh,AHR act
COc1ccc(NC(=O)/C=C/c2ccccc2[N+](=O)[O-])c(OC)c1,-,-,-,.,76.8
CC(=O)c1c(C)[nH]c(C(=O)NC2=NCCS2)c1C,-,-,-,-,75
Cc1cccc(OCC(=O)NC(C)C(=O)N/N=C/c2c(OCc3ccccc3)ccc3ccccc23)c1 (stereo not given),-,-,-,-,87.6
Cc1ccc(C(=O)N/N=C\c2cc3c(cc2Br)OCO3)s1,-,-,-,.,47
COc1ccc(N=C2C(=S)N(c3ccc(OC)cc3)C(=NS(=O)(=O)c3ccccc3)N2c2ccccc2)cc1,-,68.3,-,.,.
O=C/C(=C\Nc1ccc(Cl)cn1)c1nc2ccccc2o1,-,.,-,-,-
C[C@H](CO)N1C[C@H](C)[C@H](CN(C)C(=O)c2ccccc2)OCCCC[C@H](C)Oc2ccc(NC(=O)Nc3ccccc3)cc2C1=O,.,.,.,-,.
Cc1cc(/C=C(\C#N)C(=O)NC2CC2)c(C)[nH]1,94,?,-,.,58
C[C@@H]1CN([C@H](C)CO)C(=O)c2cccc(NC(=O)C3CCOCC3)c2O[C@@H]1CN(C)C(=O)Nc1ccc2c(c1)OCO2,.,.,.,-,.
CN1CCN(C(=O)C[C@H]2CC[C@@H]3[C@@H](COc4ccc(NC(=O)c5ccc(F)c(F)c5)cc4C(=O)N3C)O2)CC1,.,.,.,-,.
COc1ccc(S(=O)(=O)N(C)C[C@@H]2Oc3ccc(NC(=O)Cc4ccccc4)cc3CC(=O)N([C@H](C)CO)C[C@H]2C)cc1,.,.,.,-,.
O=C(c1ccccc1)c1cc2ccccc2o1,108.4,-,-,48.6,-
Cc1cccc(N/C=C/C(=O)c2ccc(Cl)cc2)c1,-,49,-,-,-
O=C(c1ccco1)n1nc(-c2ccco2)nc1SCc1ccccc1,-,-,-,45,-
CC(NC(=O)/C(C#N)=C/c1ccco1)c1ccccc1 (stereo not given),-,-,-,-,-
CCn1c2ccccc2c2cc(NC(C)=O)ccc21,-,.,-,-,50.5
O=C(CN1CCOCC1)N[C@H]1CC[C@@H](CCNC(=O)C2CCC2)O[C@@H]1CO,.,.,.,-,.
COc1ccc(S(=O)(=O)N[C@H]2CC[C@@H](CC(=O)N3CCc4ccccc4C3)O[C@@H]2CO)cc1,.,.,.,-,.
O=C(N[C@H]1CC[C@@H](CCNS(=O)(=O)c2ccc(F)cc2)O[C@@H]1CO)C1CCOCC1,.,.,.,-,.
COc1ccc(N2C(=O)[C@@H]3[C@H](C2=O)[C@H]2c4ccccc4C=CN2[C@@H]3C(=O)Nc2ccccc2)cc1,.,.,-,-,55.5
C[C@H]1CCCCO[C@@H](CN(C)C(=O)C2CCCCC2)[C@@H](C)CN([C@@H](C)CO)C(=O)c2cc(NC(=O)C3CCCCC3)ccc2O1,.,.,.,-,.
O=C(c1ccc2c(c1)OCO2)N1C[C@@H]2[C@H](c3ccccc31)[C@H](CO)N2C(=O)CC1CC1,.,.,.,-,.
COc1cccc(S(=O)(=O)N(C)C[C@H]2OCc3ccccc3-c3ccccc3C(=O)N([C@@H](C)CO)C[C@H]2C)c1,.,.,.,-,.
O=C(Nc1ccc(N2CCCC2)cc1)c1cccc(F)c1,-,-,-,-,-
CC(C)OC(=O)CSc1nc2c(cc1C#N)CCCCC2,-,-,-,71,-
SMILES,MITF TRPM1 HTS,Wnt act,GAA850 FXN act,esBAF inh,AHR act
O=C(Nc1cccc2ccccc12)c1ccco1,.,-,.,.,.
O=C(/C=C/c1ccncc1)c1ccc(NC(=O)c2ccccc2F)cc1,-,.,12,.,-
O=C(Nc1ccc(Cc2ccncc2)cc1)c1ccc(Br)o1,-,-,-,-,-
CC(=O)Nc1ccc(S(=O)(=O)Nc2nc3ccccc3nc2N2CCc3ccccc3C2)cc1,-,-,-,.,54
COc1ccccc1NC(=O)CN(c1ccc(C23CC4CC(CC(C4)C2)C3)cc1)S(C)(=O)=O,-,.,9.4,-,-
Nc1c2c3c(sc2nc(=O)n1N)CCCC3,-,-,-,.,-
CC(=O)N(C)C[C@@H]1Oc2ncc(-c3ccccc3C)cc2C(=O)N([C@H](C)CO)C[C@H]1C,.,.,.,-,.
O=C(Nc1cccs1)Nc1ccccc1Cl,-,.,-,44.1,-
COc1cccc(NC(=O)N[C@H]2CC[C@@H](CC(=O)N3CCCCC3)O[C@H]2CO)c1,.,.,.,-,.
O=C(C[C@@H]1C[C@@H]2c3cc(NS(=O)(=O)c4ccc(F)cc4)ccc3O[C@@H]2[C@@H](CO)O1)NCc1ccccc1F,.,.,.,-,.
CO[C@H]1CN(C)C(=O)c2cc(NS(C)(=O)=O)ccc2OC[C@H](C)N(S(C)(=O)=O)C[C@@H]1C,.,.,.,-,.
CN(C)c1ccc2c(c1)[C@@H]1C[C@@H](CC(=O)NCCc3ccccc3)O[C@@H](CO)[C@@H]1O2,.,.,.,-,.
Cc1cc(C(=O)COC(=O)c2ccc(Cl)c(S(N)(=O)=O)c2)c(C)n1C1CC1,97,45,-,78,-
Cn1cc(Cl)c(C(=O)Nc2nc3ccc([N+](=O)[O-])cc3s2)n1,-,-,-,.,-
O=C(NC(=O)c1csnn1)Nc1ccccc1Cl,-,-,-,50.0,-
CCCSc1ccc2nc(NC(=O)OC)[nH]c2c1,-,-,-,-,54
C[C@@H]1CN([C@@H](C)CO)C(=O)c2cccc(NS(=O)(=O)c3ccccc3)c2O[C@H]1CN(C)S(=O)(=O)c1cccs1,.,.,.,-,.
COc1cc(NC(=O)c2ccnc(N)c2)cc(C(=O)Nc2cccc(C(F)(F)F)c2)c1,-,-,-,-,-
O=C(/C=C/Nc1ccccc1O)c1ccco1,-,52,-,.,-
COc1ccc(Nc2nc(-c3cccnc3)cs2)c(OC)c1,-,-,-,56.7,.
Cn1c(CSc2ccccc2)c(C#N)c2ccccc21,-,.,-,63.4,-
C[C@@H]1CN([C@H](C)CO)C(=O)c2cc(NC(=O)NC3CCCCC3)ccc2O[C@@H](C)CCCCO[C@@H]1CN(C)CC1CCCCC1,.,.,.,-,.
CCOC(=O)c1ccc2nc(NC(C)=O)sc2c1,-,46,-,47,-
Cc1noc(C)c1NC(=O)Nc1ccc2c(c1)C(=O)N([C@@H](C)CO)C[C@@H](C)[C@H](CN(C)C(=O)Nc1ccc(F)cc1)OCCCC[C@H](C)O2,.,.,.,-,.
C[C@H](CO)N1C[C@H](C)[C@H](CN(C)C(=O)C2CCOCC2)Oc2ncc(C#Cc3cccc(F)c3)cc2C1=O,.,.,.,-,.
SMILES,MITF TRPM1 HTS,Wnt act,GAA850 FXN act,esBAF inh,AHR act
CCCc1ccc2oc(C(=O)N3CCC(N4CCCC(O)C4)CC3)c(C)c2c1 (stereo not given),-,-,-,-,-
COc1ccc(NC(=S)NC(=O)C2CCC2)cc1,-,38,-,47,-
O=C(O)c1cccc(-c2noc(-c3cccc(Cl)c3)n2)c1,-,37,-,-,-
Cc1ccccc1C(=O)NC(=S)NCc1ccccc1,-,-,-,-,-
CCCC1Oc2ccccc2C(=O)N(CC(=O)c2ccc3c(c2)OCCO3)C1=O (stereo not given),-,-,-,60.5,-
Cc1cc(/C=C2\SC(=S)N(Cc3ccco3)C2=O)c(C)n1-c1cccnc1,.,.,-,43,.
CCn1c2ccccc2c2cc(NC(=O)CNCc3ccccc3OC)ccc21,-,-,-,-,-
Cc1noc(C)c1NC(=O)N(C)C[C@@H]1Oc2ccc(NC(=O)NC(C)C)cc2CC(=O)N([C@@H](C)CO)C[C@H]1C,.,.,.,-,.
Cc1ccc(OCc2cc(C(=O)N3CCN(c4ccccc4)CC3)no2)cc1C,82.5,35.6,-,?,-

# Assay outcomes: PubChem, several laboratories
